PubChem BioAssay (Tox21)
Values joined by “and” are separate entries in the source; they are usually repeats but may differ in a detail not shown here. Equal values may be shown once. Results filed as inconclusive are left out. A call without a number means that no potency is given here. Some compounds were tested as several samples or in several runs, with calls that do not always agree. Active and inactive are the calls of the source. Unless noted, calls follow the shape of the dose curve; as a rule, active = well fitted curve in the direction sought with a large enough effect in the repeat runs; inconclusive = weak or mixed curves; inactive = no such curve, though single readings can be large; an effect the other way counts as inactive or inconclusive.

What was measured:
[1] = qHTS assay to identify small molecule antagonists of the thyroid receptor (TR) signaling pathway - cell viability counter screen (AID 743064); also: nearly all actives have a fitted effect of over 50% in size
Summary of the method: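 In-well cytotoxicity read by CellTiter-Fluor (30 min, 37 C) following 23.5 h exposure of GH3 cells bearing a TRE-luciferase sensor. Compounds were added alongside 1 nM (final) T3 to drive TR transactivation.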

[2] = qHTS assay to identify small molecule antagonists of the thyroid receptor (TR) signaling pathway (AID 743065); also: nearly all actives have a fitted effect of over 55% in size
Summary of the method: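 Antagonism measured as loss of luciferase signal in GH3 cells stably carrying a TRE-luciferase reporter, co-treated with compound and T3 (1 nM final) for 23.5 h at 37 C. Viability was read in the same well by CellTiter-Fluor.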

[3] = tested on: thyroid hormone receptor (rat, GH3 cells); test: qHTS assay to identify small molecule agonists of the thyroid receptor (TR) signaling pathway (AID 743066; calls by dose curve)
[4] = molecular target: Estrogen receptor (Homo sapiens) (UniProt P03372); test: qHTS assay to identify small molecule antagonists of the estrogen receptor alpha (ER-alpha) signaling pathway (AID 743069; active = well fitted curve in the direction sought with a large enough effect in the signal ratio in the repeat runs, not every such curve was filed as active; the % refers to the signal ratio; also: potency is read from the fitted curve at half-maximal effect)
Chain of Estrogen receptor (Homo sapiens) (P03372 whole entry, looked up): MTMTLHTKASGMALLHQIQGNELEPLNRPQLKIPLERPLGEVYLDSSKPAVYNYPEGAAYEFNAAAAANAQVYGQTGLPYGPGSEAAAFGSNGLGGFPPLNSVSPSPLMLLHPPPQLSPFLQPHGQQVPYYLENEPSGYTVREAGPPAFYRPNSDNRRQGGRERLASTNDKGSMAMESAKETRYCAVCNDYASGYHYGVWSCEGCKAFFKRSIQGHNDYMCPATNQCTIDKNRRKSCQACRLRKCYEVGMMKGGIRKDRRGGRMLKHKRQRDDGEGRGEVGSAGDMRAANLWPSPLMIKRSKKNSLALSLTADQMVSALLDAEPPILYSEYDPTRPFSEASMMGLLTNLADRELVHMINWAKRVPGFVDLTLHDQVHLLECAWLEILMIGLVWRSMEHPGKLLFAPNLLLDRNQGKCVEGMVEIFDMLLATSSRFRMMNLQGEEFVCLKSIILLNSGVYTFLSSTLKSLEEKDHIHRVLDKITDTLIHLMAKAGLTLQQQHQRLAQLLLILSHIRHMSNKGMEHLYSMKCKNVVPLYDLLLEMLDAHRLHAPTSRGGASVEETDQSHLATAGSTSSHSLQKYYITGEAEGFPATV
Summary of the method: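 Fluorescence intensity from a beta-lactamase FRET substrate served as the read-out. Cells: HEK293 with stably integrated ER-alpha-UAS-bla reporter. Agonist 17beta-estradiol was co-added with compounds; incubation 18 hr at 37C, substrate 2 hr at room temperature.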

[5] = qHTS assay to identify small molecule antagonists of the estrogen receptor alpha (ER-alpha) signaling pathway - cell viability counter screen (AID 743074; calls by dose curve; also: nearly all actives have a fitted effect of over 45% in size; also: potency is read from the fitted curve at half-maximal effect)
[6] = molecular target: Estrogen receptor (Homo sapiens) (UniProt P03372); test: qHTS assay to identify small molecule agonists of the estrogen receptor alpha (ER-alpha) signaling pathway (AID 743075; calls by dose curve)
[7] = molecular target: Estrogen receptor (Homo sapiens) (UniProt P03372); test: qHTS assay to identify small molecule agonists of the estrogen receptor alpha (ER-alpha) signaling pathway using the BG1 cell line (AID 743079); also: nearly all actives have a fitted effect of over 20% in size
[8] = qHTS assay to identify small molecule antagonists of the estrogen receptor alpha (ER-alpha) signaling pathway using the BG1 cell line (AID 743080; calls by dose curve;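 also: BG1 cells stimulated with 17beta-estradiol alongside compound; nearly all actives have a fitted effect of over 25% in size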); conditions: BG1Luc4E2 ERE-luciferase antagonist mode, luminescence; activity change, negative = inhibition: at 70.3 µM (top of the series) unless noted
Summary of the method: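 Quantitative HTS on the Tox21 10K library: BG1 cells with endogenous ER-alpha and ERE-luciferase reporter, 17beta-estradiol stimulation, 21.5 h compound exposure, luminescence endpoint with parallel fluorescence cytotoxicity counter-read.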

[9] = qHTS assay to identify small molecule antagonists of the estrogen receptor alpha (ER-alpha) signaling pathway using the BG1 cell line - cell viability counter screen (AID 743081);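 also: compound given together with 17beta-estradiol as the ER stimulus; nearly all actives have a fitted effect of over 45% in size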; also: potency is read from the fitted curve at half-maximal effect
[10] = molecular target: Aromatase (Homo sapiens) (UniProt P11511); test: qHTS assay to identify aromatase inhibitors (AID 743083); also: nearly all actives have a fitted effect of over 55% in size
Chain of Aromatase (Homo sapiens) (P11511 whole entry, looked up): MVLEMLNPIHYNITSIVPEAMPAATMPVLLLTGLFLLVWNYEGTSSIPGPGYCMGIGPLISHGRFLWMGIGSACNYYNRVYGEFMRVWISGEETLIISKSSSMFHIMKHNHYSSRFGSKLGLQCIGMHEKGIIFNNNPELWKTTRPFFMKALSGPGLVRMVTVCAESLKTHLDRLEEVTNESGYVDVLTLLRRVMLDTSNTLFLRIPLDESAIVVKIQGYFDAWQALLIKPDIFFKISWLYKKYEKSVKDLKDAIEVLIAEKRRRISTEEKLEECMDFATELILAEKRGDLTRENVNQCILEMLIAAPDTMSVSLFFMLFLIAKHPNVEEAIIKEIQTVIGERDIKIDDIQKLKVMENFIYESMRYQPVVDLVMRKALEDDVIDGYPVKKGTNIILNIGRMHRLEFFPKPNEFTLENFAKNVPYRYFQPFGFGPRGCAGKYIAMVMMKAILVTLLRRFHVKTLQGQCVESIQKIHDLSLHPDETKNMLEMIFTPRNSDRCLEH

[11] = qHTS assay to identify aromatase inhibitors - cell viability counter screen (AID 743084);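 also: cells stimulated with testosterone during compound exposure; nearly all actives have a fitted effect of over 55% in size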
[12] = molecular target: Aryl hydrocarbon receptor (Homo sapiens) (UniProt P35869); test: qHTS assay to identify small molecule that activate the aryl hydrocarbon receptor (AhR) signaling pathway (AID 743085);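 also: HG2L7.5c1 human HepG2 liver cells with stably integrated DRE-driven firefly reporter; nearly all actives have a fitted effect of over 15% in size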
Chain of Aryl hydrocarbon receptor (Homo sapiens) (P35869 whole entry, looked up): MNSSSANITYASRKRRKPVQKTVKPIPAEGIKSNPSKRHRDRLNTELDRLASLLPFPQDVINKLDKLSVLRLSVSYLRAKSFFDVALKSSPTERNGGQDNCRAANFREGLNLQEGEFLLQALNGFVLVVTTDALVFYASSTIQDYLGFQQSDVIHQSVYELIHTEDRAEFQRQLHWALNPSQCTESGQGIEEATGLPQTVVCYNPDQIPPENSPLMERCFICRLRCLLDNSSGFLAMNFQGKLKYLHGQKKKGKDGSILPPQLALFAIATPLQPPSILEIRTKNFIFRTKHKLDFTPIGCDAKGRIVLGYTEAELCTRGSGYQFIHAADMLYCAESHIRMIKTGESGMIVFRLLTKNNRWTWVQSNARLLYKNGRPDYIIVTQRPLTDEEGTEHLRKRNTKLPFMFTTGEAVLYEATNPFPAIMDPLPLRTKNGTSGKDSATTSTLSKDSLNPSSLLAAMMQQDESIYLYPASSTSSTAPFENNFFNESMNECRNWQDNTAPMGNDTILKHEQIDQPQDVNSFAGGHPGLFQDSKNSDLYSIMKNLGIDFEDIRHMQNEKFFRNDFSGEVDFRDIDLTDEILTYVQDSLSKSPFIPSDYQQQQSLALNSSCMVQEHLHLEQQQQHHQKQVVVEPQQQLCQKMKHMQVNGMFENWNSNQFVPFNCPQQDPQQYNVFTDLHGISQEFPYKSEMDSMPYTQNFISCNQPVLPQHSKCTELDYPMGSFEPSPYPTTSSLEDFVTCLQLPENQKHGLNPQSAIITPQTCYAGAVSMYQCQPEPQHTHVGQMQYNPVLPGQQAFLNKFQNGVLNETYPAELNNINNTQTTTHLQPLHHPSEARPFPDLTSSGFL
Summary of the method: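 Luminescence (ONE-Glo) from a dioxin-responsive-element luciferase reporter in HG2L7.5c1 HepG2 cells after 24 hr compound exposure at 37C; viability measured by CellTiter-Fluor fluorescence beforehand.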

[13] = molecular target: Peroxisome proliferator-activated receptor gamma (Homo sapiens) (UniProt P37231); test: qHTS assay to identify small molecule agonists of the peroxisome proliferator-activated receptor gamma (PPARg) signaling pathway (AID 743094; active = well fitted activation curve with a large enough effect in the signal ratio in the repeat runs, not every such curve was filed as active; the % refers to the signal ratio)
Chain of Peroxisome proliferator-activated receptor gamma (Homo sapiens) (P37231 whole entry, looked up): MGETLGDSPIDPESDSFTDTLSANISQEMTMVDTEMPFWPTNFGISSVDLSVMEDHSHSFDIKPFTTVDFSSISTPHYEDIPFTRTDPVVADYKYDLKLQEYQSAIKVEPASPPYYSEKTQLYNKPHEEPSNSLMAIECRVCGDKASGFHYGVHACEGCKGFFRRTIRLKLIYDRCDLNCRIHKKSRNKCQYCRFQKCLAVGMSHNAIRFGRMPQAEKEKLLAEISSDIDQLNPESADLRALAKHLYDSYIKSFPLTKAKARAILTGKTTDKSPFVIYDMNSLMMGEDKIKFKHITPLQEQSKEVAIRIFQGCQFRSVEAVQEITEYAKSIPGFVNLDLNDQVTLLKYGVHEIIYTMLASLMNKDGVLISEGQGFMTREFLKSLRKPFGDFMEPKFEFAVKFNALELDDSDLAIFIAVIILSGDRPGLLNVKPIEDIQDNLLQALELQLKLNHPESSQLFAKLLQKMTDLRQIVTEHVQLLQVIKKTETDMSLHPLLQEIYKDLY
Summary of the method: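 Fluorescence-based beta-lactamase readout in HEK293H PPARg UAS-bla cells after 17 h compound exposure (37C) and 1 h B/G FRET substrate incubation at room temperature.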

[14] = molecular target: Peroxisome proliferator-activated receptor gamma (Homo sapiens) (UniProt P37231); test: qHTS assay to identify small molecule antagonists of the peroxisome proliferator-activated receptor gamma (PPARg) signaling pathway (AID 743191; calls by dose curve; also: nearly all actives have a fitted effect of over 30% in size)
Summary of the method: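 Beta-lactamase reporter under UAS control in HEK293H PPARg-bla cells; compound treatment 17 h at 37C. Read-out: fluorescence intensity after 1 h room-temperature incubation with LiveBLAzer B/G FRET substrate.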

[15] = qHTS assay to identify small molecule antagonists of the peroxisome proliferator-activated receptor gamma (PPARg) signaling pathway - cell viability counter screen (AID 743194); conditions: Potency: co-treated with 50 nM rosiglitazone unless noted; also: nearly all actives have a fitted effect of over 55% in size
Summary of the method: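 Viability was measured as CellTiter-Glo luminescence in GeneBLAzer PPARg UAS-bla HEK293H cells. These cells had been exposed 17 h at 37 C to compounds together with rosiglitazone at 50 nM final, with the beta-lactamase readout taken in the same wells.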

[16] = qHTS assay for small molecule agonists of the antioxidant response element (ARE) signaling pathway (AID 743202; active = well fitted activation curve with a large enough effect in the signal ratio in the repeat runs, not every such curve was filed as active; the % refers to the signal ratio; also: potency is read from the fitted curve at half-maximal effect)
Summary of the method: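 Beta-lactamase reporter activity, read as fluorescence intensity, reflects ARE/Nrf2 pathway induction in HepG2 cells after 16 h compound exposure at 37 C; substrate loading was 2 h at room temperature.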

[17] = qHTS assay for small molecule agonists of the antioxidant response element (ARE) signaling pathway - cell viability counter screen (AID 743203; calls by dose curve; also: nearly all actives have a fitted effect of over 55% in size)
Summary of the method: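 Parallel cytotoxicity read-out for the ARE-bla screen: HepG2 reporter cells, 16 hrs with compounds, then CellTiter-Glo luminescence.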

[18] = qHTS assay for small molecule activators of the heat shock response signaling pathway - cell viability counter screen (AID 743209); also: nearly all actives have a fitted effect of over 50% in size
Summary of the method: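 To flag cytotoxic compounds, HSE-bla HeLa cells plated at 1500 cells/well were dosed for 5 h at 37 C, followed by the reporter FRET read and then CellTiter-Glo, with luminescence recorded 30 min after reagent addition.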

[19] = qHTS assay to identify small molecule that activate the aryl hydrocarbon receptor (AhR) signaling pathway - cell viability counter screen (AID 743086);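 also: HepG2 liver cells carrying the AhR DRE luciferase reporter; nearly all actives have a fitted effect of over 45% in size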
Summary of the method: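 Cytotoxicity counter screen: CellTiter-Fluor signal (30 min, 37 C) in 4000 HepG2 cells/well carrying the DRE-luciferase reporter, following 24 h compound exposure at 37 C.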

[20] = qHTS assay for small molecule activators of the heat shock response signaling pathway (AID 743210; active = well fitted activation curve with a large enough effect in the signal ratio in the repeat runs, with a control signal flat, not every such curve was filed as active; the % refers to the signal ratio;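 also: HeLa cells with beta-lactamase reporter driven by heat shock elements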)
Summary of the method: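 Fluorescence from a cleaved B/G FRET substrate (2.5 h, room temp) reports HSE-driven beta-lactamase in HeLa cells treated 5 h at 37 C with DMSO-dissolved compounds.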

Compound	Potency [1]	Potency [2]	Potency [3]	Potency [4]	Potency [5]	Potency [6]	Potency [7]	Potency [8]	Potency [9]	Potency [10]	Potency [11]	Potency [12]	outcome [13]	Potency [14]	Potency [15]	Potency [16]	Potency [17]	Potency [18]	Potency [19]	outcome [20]
C1CCC(NC2CCCCC2)CC1	inactive	inactive	inactive	inactive	inactive	inactive	inactive	inactive	inactive	inactive	inactive	inactive	inactive	inactive	inactive	inactive	inactive	inactive	–	–
COP(=O)(OC)OC=C(Cl)Cl	inactive	inactive	inactive	10.7 µM [inhibitor] (active) and inactive	inactive	inactive	inactive	inactive	inactive	inactive	inactive	–	inactive	–	inactive	–	inactive	inactive	–	–
CC[N+](CC)(CC)CC	inactive	inactive	inactive	–	inactive	–	–	–	inactive	inactive	inactive	–	–	–	inactive	–	inactive	inactive	inactive	–
CCCCCC[n+]1ccccc1	inactive	inactive	inactive	–	inactive	–	–	–	inactive	inactive	inactive	–	–	–	inactive	43.2 µM (active) and inactive and 17.2 µM (active)	inactive	inactive	inactive	inactive
CNC	inactive	–	–	–	inactive	–	–	inactive	inactive	inactive	inactive	–	inactive	inactive	inactive	inactive	inactive	inactive	inactive	–
CCCn1cc[n+](C)c1	inactive	–	–	–	inactive	–	–	inactive	inactive	inactive	inactive	–	inactive	inactive	inactive	inactive	inactive	inactive	–	–
CCCC[N+]1(C)CCCCC1	inactive	inactive	inactive	–	inactive	–	–	–	inactive	inactive	inactive	–	–	–	inactive	–	inactive	inactive	–	–
CCCCCCCCCCCCCCCCn1cc[n+](C)c1	–	–	inactive	–	–	–	–	–	inactive and 49 µM (active) and 27.4 µM (active)	–	–	–	inactive	inactive	–	–	–	–	–	–
CCCCCCCCCCCCOS(=O)(=O)O	inactive	–	inactive	–	inactive	–	–	–	inactive	–	inactive	–	–	–	inactive	inactive	inactive	inactive	inactive	–
Oc1ccccc1-c1ccccc1	inactive	–	inactive	inactive	inactive	inactive	inactive	inactive	inactive	inactive	inactive	–	inactive	inactive	inactive	–	inactive	inactive	–	–
Nc1ccccc1	inactive	–	inactive	–	inactive and 24.5 µM (active)	–	–	–	inactive	inactive	inactive	–	inactive	inactive	inactive	–	inactive	inactive	–	–
CCCCn1cc[n+](C)c1C	inactive	inactive	inactive	–	inactive	–	–	–	inactive	inactive	inactive	–	–	–	inactive	60.8 µM (active) and 54.7 µM (active) and 61.6 µM (active)	inactive	inactive	–	–
CCCC[n+]1cccc(C)c1	inactive	inactive	inactive	–	inactive	–	–	–	inactive	inactive	inactive	–	–	–	inactive	–	inactive	inactive	–	–
CCCC[N+]1(C)CCCC1	inactive	inactive	inactive	–	inactive	–	–	–	inactive	inactive	inactive	–	–	–	inactive	–	inactive	inactive	–	–
O=[N+]([O-])O	inactive	–	–	–	inactive	–	–	–	inactive	inactive	inactive	–	–	–	inactive	–	inactive	inactive	inactive	–
O=c1nc(O)n(Cl)c(=O)n1Cl	inactive	–	inactive	–	inactive	–	–	–	inactive	inactive	inactive	–	inactive	inactive	inactive	inactive	inactive	inactive	–	–
O=C(O)COc1ccc(Cl)cc1Cl	inactive	–	–	–	inactive	–	–	–	inactive	–	–	–	–	–	inactive	–	inactive	inactive	inactive	–
